Measurements reported in PubChem BioAssay (NCATS).
The source made the active and inactive calls. Rule as the data show it: active = potency below about 10 µM; inactive = the rest.
Potency is read from the fitted curve at half-maximal effect.

The compounds below were run against Lysosomal acid glucosylceramidase (Homo sapiens) (UniProt P04062) (assay: Glucocerebrosidase-p2 (AID 348)). Settings: purified GBA, blue fluorogenic substrate, 40 min.
Chain of Lysosomal acid glucosylceramidase (Homo sapiens) (P04062 whole entry, looked up): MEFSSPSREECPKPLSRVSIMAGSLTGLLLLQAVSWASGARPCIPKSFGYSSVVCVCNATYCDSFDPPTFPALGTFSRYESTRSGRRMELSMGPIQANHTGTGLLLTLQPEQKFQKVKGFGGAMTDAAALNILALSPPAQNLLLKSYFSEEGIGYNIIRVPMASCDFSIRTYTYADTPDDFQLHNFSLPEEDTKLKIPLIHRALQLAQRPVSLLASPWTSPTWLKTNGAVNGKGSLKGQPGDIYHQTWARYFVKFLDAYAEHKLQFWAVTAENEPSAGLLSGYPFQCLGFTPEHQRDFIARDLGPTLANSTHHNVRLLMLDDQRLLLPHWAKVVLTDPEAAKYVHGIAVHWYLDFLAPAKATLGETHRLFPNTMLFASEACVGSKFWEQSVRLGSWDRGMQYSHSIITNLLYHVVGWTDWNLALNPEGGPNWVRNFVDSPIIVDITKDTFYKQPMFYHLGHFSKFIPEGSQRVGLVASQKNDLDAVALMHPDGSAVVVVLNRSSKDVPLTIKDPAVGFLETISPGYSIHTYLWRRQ
From the text: Beta-glucocerebrosidase catalyzes the hydrolysis of beta-glucocerebroside to glucose and ceramide. The inherited deficiency of beta-glucocerebrosidase results in Gaucher disease, which is characterized by a wide variety of symptoms including hepatosplenomegaly, anemia, thrombocytopenia, bony lesions and bone marrow infiltration with characteristic storage cells, known as Gaucher cells. There are also forms of the disorder affecting the central nervous system. Patients with the same genotypes can manifest with diverse clinical presentations and it is believed that improper folding and trafficking of beta-glucocerbrosidase may contribute to the phenotypes observed.
Low molecular weight molecules, acting as chaperones, may potentially restore trafficking of misfolded beta-glucocerebrosidase from the endoplasmic reticulum to the lysosomes, thereby enhancing functional lysosomal beta-glucocerebrosidase activity.
Using normal beta-glucocerebrosidase, an assay was developed to screen for small molecule inhibitors that could potentially act as molecular chaperones on the mutant forms [developed with NIH investigator Dr. Ellen Sidransky#s laboratory]. Two pro-fluorescent substrates were chosen for two screens against a small molecule library. One beta-glucocerebrosidase assay used Resorufin beta-D-Glucopyranoside (Marker Gene Technology Inc.), generating a red fluorescent product. The second assay used […] fluorescent product. The Km for the Resorufin beta-D-Glucopyranoside and Fluorescein di-beta-D-Glucopyranoside were determined to be 71.2 uM and 855 uM, respectively. The IC50 values of Conduritol B Epoxide, a known glucocerebrosidase inhibitor, were determined to be 87.5 uM and 117 uM, respectively. The use of two difference pro-fluorescent substrates in the screens helped to eliminate false positives. All compounds were screened in a titration series resulting in AC50s (e.g., IC50s or EC50s). Data normalization and AC50 calculations were accomplished using GeneData software.
NCGC Assay Protocol Summary
Both enzyme and substrate were diluted in buffer composed of 50mM citric acid/KH2PO4, 10mM sodium taurocholate and 0.01% tween-20 at pH 5.9. The final concentration of the enzyme was 0.2 nM in both assays. The compound library was titrated in 7 to 15 concentrations for the primary screens with a final concentration ranging from 0.6 nM to 50 uM. This particular assay protocol is for the "blue" substrate, and it was performed in 1536-well plate format as follows:
Blue fluorescence substrate assay:
1 uL substrate (final concentration of 80 uM)
Incubate at room temperature (RT) for 40 minutes
3 uL stop solution (1 M NaOH and 1 M glycine in water)
Read the plate in Viewlux plate reader (Ex=365(10) and Em=440(10)).
For `COc1ccccc1CNc1ccnc(-c2cccnc2)n1`, the Potency was > 11.4 µM (inactive).
In the case of `COc1ncc2nc(-c3ccccc3)c(=O)n(CCc3ccccc3)c2n1`, the Potency is reported as > 11.4 µM (inactive).
In the case of `N#Cc1ccccc1-c1ccc2ncnc(NCc3cccnc3)c2c1`, the Potency is reported as > 11.4 µM (inactive).
`N#CCCn1c(=O)c(-c2ccc(Cl)cc2)nc2cnc(N3CCOCC3)nc21` was tested, and the Potency was > 11.4 µM (inactive).
For `O=c1c(-c2cccc(F)c2)nc2cncnc2n1Cc1ccc(F)cc1`, the Potency was > 11.4 µM (inactive).
In the case of `CN(Cc1ccco1)c1nc(-c2ccccc2C(F)(F)F)nc2ccccc12`, the Potency is reported as > 11.4 µM (inactive).
In the case of `COc1cccc(-c2ccc3ncnc(NCc4cnc(C)cn4)c3c2)c1`, the Potency is reported as > 11.4 µM (inactive).
In the case of `COc1ccc2[nH]cc(CCNc3ncncc3-c3ccoc3)c2c1`, the Potency is reported as > 11.4 µM (inactive).
`COc1ccccc1-c1ccc2ncnc(N3CCOCC3)c2c1` was tested, and the Potency was > 11.4 µM (inactive).
In the case of `O=C(c1ccco1)N1CCC2(CC1)CN(c1cccc(-c3ccccc3)c1)C2`, the Potency is reported as > 11.4 µM (inactive).
In the case of `O=C1C=C(NCCc2cc(Br)c(O)c(Br)c2)C(=O)c2ncccc21`, the Potency is reported as > 11.4 µM (inactive).
With `COc1cccc(Cn2c(=O)cnc3cnc(Nc4cccc(OC)c4)nc32)c1` the Potency was > 11.4 µM (inactive).
With `COc1cccc(Nc2ncc3nc(-c4cccs4)c(=O)n(C[C@H]4CCCO4)c3n2)c1` the Potency was > 11.4 µM (inactive).
In the case of `COc1cccc(-c2ccc3ncnc(NCc4ccc(OC)cc4OC)c3c2)c1`, the Potency is reported as > 11.4 µM (inactive).
With `COc1ccc(-c2nc3cnc(N4CCN(C)CC4)nc3n(CCc3ccccc3)c2=O)cc1` the Potency was > 11.4 µM (inactive).
In the case of `Cn1cc(-c2nc3cnc(N4CCNCC4)nc3n(CCc3ccccc3)c2=O)c2ccccc21`, the Potency is reported as > 11.4 µM (inactive).
In the case of `COc1ncc2nc(-c3cccs3)c(=O)n(CCC#N)c2n1`, the Potency is reported as > 11.4 µM (inactive).
`O=c1c(CCc2ccccc2)nc2cnc(Nc3ccccc3)nc2n1C[C@H]1CCCO1` was tested, and the Potency was > 11.4 µM (inactive).
In the case of `Cc1ccccc1-c1ccc2ncnc(N3CCOCC3)c2c1`, the Potency is reported as > 11.4 µM (inactive).
With `COc1ccc2[nH]cc(CCNc3nc(-c4c(C)noc4C)nc4ccccc34)c2c1` the Potency was > 2.29 µM (inactive).
In the case of `O=c1c(CCc2ccccc2)nc2cnc(N3CCNCC3)nc2n1Cc1cccs1`, the Potency is reported as > 11.4 µM (inactive).
With `COCCn1c(=O)c(CCc2ccccc2)nc2cnc(Oc3ccccc3)nc21` the Potency was > 11.4 µM (inactive).
`COc1ccc2[nH]cc(CCNc3ncnc4ccc(-c5ccccc5OC)cc34)c2c1` was tested, and the Potency was > 11.4 µM (inactive).
`O=c1c(-c2ccccc2)nc2cnc(N3CCOCC3)nc2n1CCc1ccccc1` was tested, and the Potency was > 11.4 µM (inactive).
In the case of `COc1ccccc1CNc1cc(-c2cccnc2)ncn1`, the Potency is reported as > 11.4 µM (inactive).
With `COc1cccc(-c2ccc3ncnc(N4CCNCC4)c3c2)c1` the Potency was > 11.4 µM (inactive).
In the case of `COc1ccccc1-c1ccc2ncnc(N3CCNCC3)c2c1`, the Potency is reported as > 11.4 µM (inactive).
In the case of `Cc1cccc(CNc2ncncc2-c2ccccc2CN(C)C)c1`, the Potency is reported as > 11.4 µM (inactive).
For `CN(C)c1nc(-c2cccc(C#N)c2)nc2ccccc12`, the Potency was > 11.4 µM (inactive).
`Cn1cc(-c2nc3cnc(N4CCNCC4)nc3n(C3CC3)c2=O)c2ccccc21` was tested, and the Potency was > 11.4 µM (inactive).
In the case of `COc1ccc(-n2c(=O)c(CCc3ccccc3)nc3cnc(OC)nc32)cc1`, the Potency is reported as > 11.4 µM (inactive).
For `COc1ccccc1CNc1ccnc(-c2cccc(NS(C)(=O)=O)c2)n1`, the Potency was > 11.4 µM (inactive).
`Cc1nc2cnc(N3CCN(C)CC3)nc2n(CCc2ccccc2)c1=O` was tested, and the Potency was > 11.4 µM (inactive).
In the case of `CN1CCN(c2ncc3nc(-c4cn(C)c5ccccc45)c(=O)n(CCC#N)c3n2)CC1`, the Potency is reported as > 11.4 µM (inactive).
In the case of `CN(Cc1ccco1)c1ncnc2ccc(-c3cccc(NS(C)(=O)=O)c3)cc12`, the Potency is reported as > 11.4 µM (inactive).
`Cc1nc2cnc(OCc3ccccc3)nc2n(CCc2ccccc2)c1=O` was tested, and the Potency was > 11.4 µM (inactive).
In the case of `COc1cccc(Nc2ncc3ncc(=O)n(CCC#N)c3n2)c1`, the Potency is reported as > 11.4 µM (inactive).
`O=c1c(-c2ccccc2)nc2cncnc2n1Cc1ccccc1` was tested, and the Potency was > 11.4 µM (inactive).
In the case of `COc1ccc2[nH]cc(CCNc3ncnc4ccc(-c5cccc(C#N)c5)cc34)c2c1`, the Potency is reported as > 11.4 µM (inactive).
In the case of `CN1CC[C@H](CN2c3ccccc3Sc3ccccc32)C1`, the Potency is reported as > 11.4 µM (inactive).
